CYP2C9 activ = increases human cytochrome P450 2C9 activity. recombinant CYP2C9, luciferin-H conversion, luminescence; active compounds read high; factor 1 = untreated enzyme, 0 = blocked. actives 1.4% (n = 96,000). P11712. activation factor at 5 µM;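 active = activation factor of 2 or more for CYP2C9 at a 5 µM dose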;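 also: 0 = sulfaphenazole-blocked wells and 1 = vehicle-only wells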
CD11b adhes enh = increases human CD11b/CD18 adhesion to fibrinogen; P05107+P11215; K562 CD11b/CD18 adhesion to fibrinogen, ATPlite luminescence; activation, % at 10 µM; actives 0.07% (n = 93,000); AID 1499;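 active = 10 µM primary screen giving 50% or more activity, confirmed by 40% or more on retest at that dose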
Mac1 fbg inh = inhibitors of human CD11b/CD18 binding to fibrinogen; P05107+P11215; K562 CD11b/CD18 adhesion to fibrinogen, ATPlite luminescence; Mn2+ added to activate the integrin; inhibition, % at 10 µM; actives 0.54% (n = 93,000); AID 1497;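 active = primary inhibition of 50% or more at 10 µM, then 40% or more on retest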
CYP2C19 act = cytochrome P450 2C19 (human) activation. recombinant CYP2C19, luciferin-H EGE luminescence; active compounds read high; 0 = fully inhibited enzyme, 1 = untreated enzyme. activation factor at 5 µM. 96,000 tested, under 10 active;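 active = activation factor of at least 2 at 5 µM in the primary screen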;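 also: 0 = wells with 2.5 mM tranylcypromine and 1 = vehicle-only wells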
Target sequence (P33261 whole entry, looked up): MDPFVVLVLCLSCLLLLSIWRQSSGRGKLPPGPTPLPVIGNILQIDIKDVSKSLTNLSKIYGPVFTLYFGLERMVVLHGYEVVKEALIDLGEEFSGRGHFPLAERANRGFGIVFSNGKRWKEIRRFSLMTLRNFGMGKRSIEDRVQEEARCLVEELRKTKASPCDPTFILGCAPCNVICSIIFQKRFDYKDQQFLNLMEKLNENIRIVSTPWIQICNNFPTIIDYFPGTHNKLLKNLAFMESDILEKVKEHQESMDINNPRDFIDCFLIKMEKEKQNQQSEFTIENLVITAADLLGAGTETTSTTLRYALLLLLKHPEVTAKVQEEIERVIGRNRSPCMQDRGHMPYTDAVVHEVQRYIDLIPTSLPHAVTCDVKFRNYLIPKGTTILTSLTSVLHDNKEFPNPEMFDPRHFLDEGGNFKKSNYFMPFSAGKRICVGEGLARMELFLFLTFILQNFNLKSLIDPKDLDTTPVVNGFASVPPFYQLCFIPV
CYP2C9 inhib = inhibitors of human CYP2C9; P11712; CYP2C9 Supersomes, luciferin-H conversion, luminescence; inhibition, % at 5 µM; actives 20% (n = 96,000);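 active = blocking of liver enzyme CYP2C9 beyond about 50% at 5 µM, limit read from the data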
CYP2C19 inhib = human CYP2C19 inhibition; P33261; CYP2C19 Supersomes, luciferin-H EGE luminescence, 30 min; inhibition, % at 5 µM; actives 21% (n = 96,000);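 active = CYP2C19 inhibition above a set limit at 5 µM in the primary screen, cut at about 50% in these data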;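 also: plate controls were negative control wells for no effect and 2.5 mM tranylcypromine positive control for full effect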
* marks the source's active call; other numbers are inactive results; x = no result given. Compounds with a hit are over-represented: about 28% of the library has one in this group of screens.

SMILES	CYP2C9 activ	CD11b adhes enh	Mac1 fbg inh	CYP2C19 act	CYP2C9 inhib	CYP2C19 inhib
Cc1ccc(-n2c(=O)[nH]c3cc(C(=O)NC4CCN(Cc5ccccc5)CC4)ccc3c2=O)cc1	1	-1	20	1	2	4
Cc1ccc(N(CC(N)=O)C2SC(=O)N(Cc3ccccc3)C2=O)cc1 (centres undefined)	1	-4	1	0.6	0	42
COc1ccc(C2=NO[C@@H]3[C@@H]4C[C@@H]([C@H]5C(=O)N(c6ccc7c(c6)OCO7)C(=O)[C@@H]45)[C@H]23)cc1OC	x	1	15	x	x	x
CN1/C(=C\C(=O)CSc2nncn2C)C(C)(C)c2ccccc21	x	1	5	x	x	x
Cn1c(NC(=O)Cc2ccc(F)cc2)cc(=O)n(C)c1=O	1.1	-2	15	1.1	-14	-13
CNc1nc(NC)nc(-n2c(C(F)(F)F)nc3ccccc32)n1	0.4	-4	-19	0.6	64*	38
Cc1c(Cl)cnc(NC(=O)CSc2nncs2)c1Cl	x	0	3	x	x	x
CC(C)C1C(C#N)=C(N)Oc2n[nH]c(-c3ccc4ccccc4c3)c21 (centres undefined)	0.8	-5	16	0.9	23	6
O=C(CCc1nc2cccnc2n1Cc1ccccc1)NCCc1ccc(Cl)cc1	0.3	2	-10	0.3	69*	71*
COC1=Cc2c(ccc3ccc(=O)oc23)OC1(C)C	0.8	-7	-6	1	23	1
Cc1ccc(OCC(=O)NCC(=O)Nc2ccc(F)c(F)c2F)c([N+](=O)[O-])n1	x	-1	5	x	x	x
Clc1ccc(OCCN2CCN(c3ncnc4sccc34)CC2)cc1	0.4	-8	99*	0.2	56*	84*
CCC(CC)C(=O)NCCc1ccc(F)cc1	0.9	-3	2	0.7	15	27
O=c1c(-c2ccccc2)[n+]([O-])c2ccccc2n1O	1	2	-18	1.2	-3	-17
COc1ccc(-c2c3c(=O)n(C)c(=O)n(C)c3cn2Cc2cccnc2)cc1	0.9	-3	0	0.7	5	28
O=C(Nc1nc(COc2ccccc2)cs1)C12CC3CC(CC(C3)C1)C2	0	3	40	0.4	96*	56*
CCOC(=O)C1CCN(C(=O)Nc2ccc3nc(-c4ccco4)c(-c4ccco4)nc3c2)CC1	0.2	24	3	0.3	75*	71*
CCCCn1nc2cc(C(=O)NCC34CC5CC(CC(C5)C3)C4)ccc2c1OCC	0.3	-4	7	0.7	71*	26
O=C(c1ccccc1)c1cc(-c2ccccc2)on1	1.1	-4	-3	0.5	-13	51*
CCOC(=O)c1cc(-c2ccc(/C=N\n3cnnc3)o2)ccc1Cl	0.3	-4	1	0.8	66*	22
COc1ccccc1C(=O)NC(C)c1ccccc1 (centres undefined)	2.4*	1	-15	0.4	-140	56*
COc1ccc(C(=O)NC(Cc2ccccc2)c2ccc3c(c2)OCCCO3)cc1 (centres undefined)	0.4	-2	-6	0.8	57*	21
Cc1cc(C)nc(SCc2ccc3nonc3c2)n1	0.8	-1	15	0.5	23	46
Cn1c(SCc2cc(=O)[nH]c3ccccc23)nnc1-c1ccc(Br)cc1	0.8	-1	4	0.5	18	51*
Cc1ccc2cc(C)c3nnc(SCC(=O)Nc4nc5c(s4)CCCC5)n3c2c1	0.4	6	1	0.4	61*	57*
SMILES	CYP2C9 activ	CD11b adhes enh	Mac1 fbg inh	CYP2C19 act	CYP2C9 inhib	CYP2C19 inhib
Cc1ccc(N2C(=O)CSC2c2cccs2)cc1 (centres undefined)	0.8	-2	-3	0.2	18	77*
CCc1cccc(CC)c1NC(=O)COC(=O)CC1c2ccccc2CCN1S(=O)(=O)c1ccccc1 (centres undefined)	x	4	-11	x	x	x
CC(=O)CSc1nc2ccc(Nc3nc(N4CCOCC4)nc(N4CCOCC4)n3)cc2s1	0.5	5	-9	0.3	55*	75*
COc1c2ccoc2nc2c(OC)c(OCC(O)C(C)(C)O)ccc12 (centres undefined)	1.3	-2	-6	1.1	-35	-7
c1ccc(Oc2cccc(CN3CCCCC3)c2)cc1	1.1	2	-6	0.5	-8	50*
COc1ccc(NC(=O)c2cccnc2Cl)c(S(=O)(=O)N2CCOCC2)c1	0.9	-2	-9	1.4	9	-37
O=c1c2c(n3nnnc3n1Cc1ccccc1)-c1ccccc1CC21CCCC1	0.3	2	6	0.7	72*	34
CS(=O)(=O)N(CC(N)=O)c1ccc(F)c(Cl)c1	0.9	0	-10	0.8	6	16
COC(=O)NNC(=O)c1ccccc1C	1	-7	-1	1.1	-5	-13
O=c1oc2c3c4c(cc2c(C(F)(F)F)c1CCN1CCOCC1)CCCN4CCC3	1.4	4	-23	0.9	-38	5
COc1ccc(Br)cc1CNCCSc1nnnn1C	0.5	0	-4	0	55*	100*
COc1ccc(CNCCSc2nnnn2C)cc1OC	1.3	-3	5	0.9	-26	12
CCOc1ccccc1N1CCN(C(=O)C(Sc2ccccc2)c2ccccc2)CC1 (centres undefined)	0.6	-2	5	0.5	42	51*
Cc1cccc2[nH]c3c(N4CCN(C(=O)c5ccco5)CC4)ncnc3c12	0.6	-5	-1	0.1	39	90*
CCOC(=O)c1c(NC(=O)c2nc3n(n2)C(C(F)F)CC(C)N3)sc2c1CCCC2 (centres undefined)	0.6	-6	6	0.8	38	19
COc1ccc(NC(=O)c2cc(CN3C(=O)c4ccccc4C3=O)ccc2OC)cn1	0.2	27	-1	0.7	78*	33
COc1cccc(NC(=O)c2ocnc2C)c1	0.9	4	5	0.8	8	25
Cc1cc(OCC(=O)Nc2ccc3c(c2)OCCO3)cc(C)c1Cl	1.2	-4	-4	0.9	-23	6
Cc1ccc(NC(=O)CN2CCCCCC2)c(Br)c1	0.9	2	10	0.2	14	80*
Cc1ccc(C(C2C(=O)CC(C)(C)CC2=O)C2C(=O)CC(C)(C)CC2=O)s1	1	x	x	0.8	0	19
CCOC(=O)c1ccccc1NC(=O)COc1cc(=O)n(CC)c2ccccc12	0.2	9	12	0.2	81*	80*
CC1CCN(S(=O)(=O)c2cccc(S(=O)(=O)N3CCOCC3)c2)CC1	0.8	-2	12	0.8	25	21
CCSCCOC(=O)C1=C(C)NC2=C(C(=O)CCC2)C1c1coc2ccccc2c1=O (centres undefined)	0.5	-3	-13	0.8	52*	17
Cc1cc(C)cc(NC(=O)CSc2nnc(-c3ccccc3Br)o2)c1	0.6	-4	-4	0.6	37	39
CCOC(=O)Cc1csc(NC(NC(=O)CC)(C(F)(F)F)C(F)(F)F)n1	1	0	-3	1	-2	-4
